BAZ2B block: blocks human BAZ2B; AID 504333; actives 4.4% (n = 360,000); AlphaScreen BAZ2B-H3K14Ac peptide displacement; Potency, µM (titrated, usually from 114 µM), for the others: at the top dose activity change, negative = inhibition, most hits filed as inhibitors; Q9UIF8; further: on the % scale 0 is the no-effect control and ±100 the full control effect; nearly all actives have a fitted effect of over 60% in size
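BAZ2B (50 nM) with biotin-H3(5-23)K14Ac peptide (50 nM) in PBS pH 7.4, 0.01% Tween-20, preformed 30 min, then compound 30 min at room temperature; top concentration 110uM. AlphaScreen streptavidin donor/nickel chelate acceptor beads (10 ug/mL final), 20 min dark, signal read.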
G9a inh: G9a (human) methyltransferase inhibition; Q96KQ7; G9a H3K9 monomethylation, AlphaScreen, 2 h; Potency, µM (series often up to 102 µM), for the others: top-dose activity, negative = inhibition, actives largely listed as inhibitors; actives 8.8% (n = 350,000); AID 504332; further: on the % scale 0 is the no-effect control and ±100 the full control effect; nearly all actives have a fitted effect of over 75% in size
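Enzyme 20 nM + cpd, 15 min RT; add b-H3K9 pep 500 nM / SAM 20 uM; 2 h RT; anti-H3K9me1 Ab 0.5 ug/mL + SA donor / anti-rabbit acceptor beads 20 ug/mL each, 10 min; AlphaScreen read.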
JMJD2A Tudor inh: inhibitors of human JMJD2A Tudor domain; Potency, µM (highest dose often 114 µM), for inactives: at the highest dose activity change, negative = inhibition, usual class: inhibitors; AlphaScreen JMJD2A-Tudor / H3K4me3 peptide binding; AID 504339; actives 4.4% (n = 390,000); O75164; further: on the % scale 0 is the no-effect control and ±100 the full control effect; nearly all actives have a fitted effect of over 50% in size
PLK1 PBD inh: inhibitors of human PLK1 polo-box domain binding; AID 720504; Plk1 PBD binding of FITC phosphopeptide, fluorescence polarization; actives 2.8% (n = 360,000); P53350; Potency, µM, inactives show max response, negative = inhibition, usual class: inhibitors; further: series mostly up to about 57 µM; on the % scale 0 is the no-effect control and ±100 the full control effect; nearly all actives have a fitted effect of over 65% in size
Target sequence (P53350 whole entry, looked up, the tested form may be a part): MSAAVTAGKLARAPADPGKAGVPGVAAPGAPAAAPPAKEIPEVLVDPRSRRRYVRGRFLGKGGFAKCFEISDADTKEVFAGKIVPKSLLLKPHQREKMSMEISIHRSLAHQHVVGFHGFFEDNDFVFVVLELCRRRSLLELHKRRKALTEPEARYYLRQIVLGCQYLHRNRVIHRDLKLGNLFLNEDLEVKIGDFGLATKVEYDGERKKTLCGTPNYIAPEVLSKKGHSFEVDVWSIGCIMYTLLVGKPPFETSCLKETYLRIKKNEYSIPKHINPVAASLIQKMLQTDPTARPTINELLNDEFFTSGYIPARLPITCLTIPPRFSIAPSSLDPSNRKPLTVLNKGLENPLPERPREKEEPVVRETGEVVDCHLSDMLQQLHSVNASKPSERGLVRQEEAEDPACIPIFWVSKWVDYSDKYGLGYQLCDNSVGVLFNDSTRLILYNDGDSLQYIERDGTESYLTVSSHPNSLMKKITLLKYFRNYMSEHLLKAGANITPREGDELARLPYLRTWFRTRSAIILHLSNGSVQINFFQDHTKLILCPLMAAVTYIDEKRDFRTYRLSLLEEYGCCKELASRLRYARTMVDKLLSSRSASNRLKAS
HP1b chromo inh: inhibitors of HP1-beta chromodomain binding to methylated histone tails; Potency, µM (series often up to 114 µM), for inactives: at the top dose activity change, negative = inhibition, actives largely listed as inhibitors; actives 0.56% (n = 390,000); P83916; AlphaScreen HP1-beta / biotin-H3K9me3 peptide binding; AID 540317; further: nearly all actives have a fitted effect of over 70% in size
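Compound inhibition of the preformed complex between 50 nM HP1-beta and 50 nM biotinylated H3K9me3 peptide was read by AlphaScreen. Buffer was PBS pH 7.4 with 0.01% Tween-20. Incubations ran 30 min at room temperature, with 10 ug/mL donor/acceptor beads.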
ALOX12 inh: blocks human arachidonate 12S-lipoxygenase; Potency, µM (series often up to 108 µM), without a hit: at the highest dose activity change, negative = inhibition, actives largely listed as inhibitors; AID 1671190; purified 12hLO, xylenol orange hydroperoxide absorbance; P18054; actives 1.1% (n = 580,000); further: on the % scale 0 is the no-effect control and ±100 the full control effect
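Hydroperoxide product was detected by ferrous iron/xylenol orange as the 573 to 405 nm absorbance ratio. Arachidonic acid at 40 uM (final) was turned over for 30 min at room temperature by 150 nM human 12hLO, pH 7.0 Hepes buffer, after 15 min compound preincubation.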
* = called active by the depositor; i = inactive; ? = inconclusive; . = not tested or not shown; [ ] = another dose, or the depositor's remark. In the library only some 9% were active in any assay of this set; here they are far more common. The call rests on the fitted dose curve; in most records, active means well fitted curve in the direction sought with a large enough effect; inconclusive means small, poorly fitted or top-dose-only effect, or another doubt; inactive means no such curve, though single readings can be large; an effect the other way counts as inactive or inconclusive. Potency means the concentration at half of the fitted maximal effect.

SMILES	BAZ2B block	G9a inh	JMJD2A Tudor inh	PLK1 PBD inh	HP1b chromo inh	ALOX12 inh
Cc1cc(C)cc(NC(=O)C2CC(=O)N(C(C)(C)C)C2)c1 (centres undefined)	.	.	.	.	.	1%
O=C(O)C(O)c1ccco1 (centres undefined)	8.9µM*	11µM*	22µM*	27µM*	?	.
CCC(CC)=NNC(=O)C1CC1c1ccccc1 (centres undefined)	.	.	.	.	.	15%
CN(C)CCNC(=O)c1ccc2c(c1)NC(=O)C(CS(=O)(=O)Cc1cccc(Br)c1)N2 (centres undefined)	?	?	?	.	?	268%
CNC(=O)[C@H]1C[C@H](Oc2cccnc2)CN1C(=O)c1cccc(OC)c1	.	.	.	.	.	4%
Cn1c(COc2ccc3c(c2)CCCC3)nnc1SCC(=O)N1CCc2ccccc2C1	.	.	.	.	.	5%
CC(=O)C1=NN(c2ccccc2)C(c2cccs2)N1c1ccc(N(C)C)cc1 (centres undefined)	45µM*	28µM*	14µM*	-9%	?	-18%
Nc1ccccc1OCc1ccccc1	.	.	.	.	.	-53%
Cc1cc(C)n2nc(C(=O)OCC(=O)NCc3ccc(Cl)cc3)nc2n1	5%	5%[2.33 µM]	-3%	-7%	42%	?
NNc1ccccc1Br	.	.	.	.	.	8.9µM*
Cc1nc(Nc2ccc(Cl)cc2)c2oc3ccccc3c2n1	-28%	2%[0.501 µM]	?	27µM*	-6%[57 µM]	-16%
Cc1c(NC(=O)c2cc(-c3ccccc3)on2)c(=O)n(-c2ccccc2)n1C	8%	12%[59 µM]	100µM*	-5%	-7%	?
Cc1nn2c(c1-c1ccccc1OCc1ccccc1)N(C(=O)COc1ccccc1C(N)=O)CCC2	.	.	.	.	.	-17%
C/C(=C\c1ccccc1)CN1CCN(Cc2ccc(C)o2)C(CCO)C1 (centres undefined)	-19%	-23%	-25%	-19%	24%	8%
Cc1ccc(NC(=O)CSc2nc(-c3ccccc3Cl)nc3cc(=O)[nH]n23)c(C)c1	89µM*	-8%[59 µM]	-13%	.	3%	-1%
CCc1ccc(C(=O)NC(C(=O)NCC2CCCO2)C(C)C)cc1 (centres undefined)	-3%	7%	-10%	-22%	26%	0%
CCOc1ccccc1N(CC)C(=O)Cn1ncc2c(=O)oc3ccccc3c21	-4%	11%[59 µM]	-6%	1%	35%	18%
CN(C)c1ncnc2c1ncn2C1OC(CO)C(O)C1O (centres undefined)	12%	-2%[59 µM]	-12%	-4%	13%	443%
CCOc1ccc(N(CC)C(=O)c2nn(-c3ccc(OC)cc3)c(=O)c3c2c2ccccc2n3C)cc1	-3%	12%	-35%	27µM*	-12%	-11%
COc1cccc(N/N=C(\C#N)S(=O)(=O)C(C)(C)C)c1	-26%	?	-24%	-8%	-13%	?
O=C(Nc1ccc(N2CCOCC2)cc1N1CCOCC1)c1ccco1	2%	?	56µM*	27µM*	?	?
OC[C@@H](O)C(O)[C@@H](O)CO (some centres undefined)	.	.	.	.	.	-12%
O=C(c1cc([N+](=O)[O-])ccc1Cl)N1c2ccccc2Sc2ccccc21	?	8.9µM*	?	-5%	-34%	-10%
CCOC(=O)c1cc(CC)sc1NC(=O)c1cc(OCC)c(OCC)c(OCC)c1	8%	7%	66%	27µM*	41%	-2%
COC(=O)Nc1[nH]ncc1[N+](=O)[O-]	-15%	-2%	1%	-8%	21%	35µM*
SMILES	BAZ2B block	G9a inh	JMJD2A Tudor inh	PLK1 PBD inh	HP1b chromo inh	ALOX12 inh
COc1ccc(OC)c(S(=O)(=O)N2CCN(Cc3ccccc3)CC2)c1	-9%	.	1%	1%	28%	0%
Cc1ccc(C(=O)NCC(=O)OC(C)C(=O)Nc2ccc(N(C)C)cc2)s1 (centres undefined)	-38%	40µM*	-34%	4%	16%	30%
CCOC(=O)c1c(-c2ccc(C)cc2)csc1/N=C/N(C)C	-32%	?	?	27µM*	-7%	-17%
CCOc1cc(C(=O)Nc2ccc(N3CCN(C(C)=O)CC3)cc2)cc(OCC)c1OCC	-32%	?	-9%	6%	22%	7%
COc1ccc(CCNc2ccncn2)cc1OC	-2%	-12%	-10%	-1%	29%	-27%
CCN(CC)CCNC(=O)c1ccc2c(c1NCCO)C(=O)c1ccccc1C2=O	40µM*	40µM*	?	-4%	?	22%
O=C(CSc1nc(-c2ccco2)nc2cc(=O)[nH]n12)Nc1ccc(F)cc1	-25%	-4%[59 µM]	-4%	.	31%	-22%
COCCN1C(=O)/C(=C2/C(=O)N(CC(=O)Nc3ccccc3Cl)c3ccccc32)SC1=S	-11%	-1%	-18%	-1%	-7%	6%
O=C(c1ccc(F)cc1)N1CCN(Cc2ccccc2)CC1	-4%	17%	-32%	-11%	26%	69%
CCc1nnc(NC(=O)c2ccc3c(=O)n4c(nc3c2)CCC4)s1	.	.	.	5%	.	2%
CC(=O)NCCCC(=O)N1CCC2(CC1)CC(N[S+](C)(=O)[O-])c1ccccc12 (centres undefined)	.	.	.	.	.	2%[6.33 µM]
O=C(COc1cccnc1[N+](=O)[O-])N1CCc2ccccc21	1%	-3%	-6%	-16%	27%	-4%
CCOC(=O)CSC1=C(C#N)C(=O)NC2(CCCCC2)S1	13µM*	32µM*	45µM*	?	71µM*	?
COCCn1c(C)cc(C(=O)COC(=O)c2ccc([N+](=O)[O-])o2)c1C	45µM*	79µM*	?	-3%	4%	-49%
Cc1ccccc1OCc1nc2ccc(S(=O)(=O)N3CCOCC3)cc2[nH]1	?	3.5µM*	?	9.5µM*	-43%	-30%
COc1ccccc1CN(C(=O)CNC(=O)c1ccco1)C(C(=O)NCC1CCCO1)c1ccccc1 (centres undefined)	-6%	-8%	-14%	-2%	3%	-24%
CC(=O)/C=C/c1ccc(C)o1	-5%	?	4%	-18%	11%	-5%
CC(=O)c1ccc(N=Nc2ccc(C)cc2)cc1	7.9µM*	7.9µM*	7.9µM*	-6%	?	20%
Cc1cc(N/N=C/c2cccc(Cl)c2)nc(-n2nc(C)cc2C)n1	-28%	-1%	-28%	-1%	19%	204%

Bioassay records from PubChem.
